# In PubChem BioAssay (NCI):
# This is part of a sample that, as a whole, favours compounds with a hit. Of some 83,000 tested, about 20% had one in any assay.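 Cell lines were cultured in 96-well plates, exposed to a single compound concentration, and assessed for percent growth 48 hours later.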 Activity calls are given as the source filed them. How the source made its calls: active means growth percent below 10; inactive means the rest.
# Test system: K-562 leukemia
# Assay: NCI-60 one-dose screen, 48 h (100 = growth as untreated, 0 = no growth, -100 = all killed)
# Conditions: 10 µM
row,SMILES,growth
1,Cc1cccc2cc(-c3cc(-c4ccccc4)nc(=S)[nH]3)c(Cl)nc12,38% (inactive)
2,COc1ccc2nc(Cl)c(-c3cc(-c4ccccc4)nc(=S)[nH]3)cc2c1,24.8% (inactive)
3,Cc1ccc(C(=O)Nc2ccc(-n3c(C)nc4c(cnn4-c4ccccc4)c3=O)cc2)cc1,31.2% (inactive)
4,Cc1ccc(-c2ccc(SCC(=O)Nc3ccc(Cl)c(C(F)(F)F)c3)nn2)cc1,4.76% (active)
5,Cc1nn(-c2ccccc2)c2ncn(CC(=O)N/N=C/c3c[nH]c4ccccc34)c(=O)c12,84.2% (inactive)
6,S=c1nc(-c2ccccc2)cc(-c2cc3ccccc3nc2Cl)[nH]1,14.2% (inactive)
7,COc1ccc2nc(Cl)c(-c3cc(-c4ccccc4)nc(N)n3)cc2c1,0.267% (active)
8,O=C1CCC(N2Cc3c(NCc4ccc(-c5ccccc5)cc4)cccc3C2=O)C(=O)N1 (centres undefined),72.4% (inactive)
9,O=c1nc(-c2ccccc2)cc(-c2cc3ccccc3nc2Cl)[nH]1,-11.9% (active)
10,Cc1nc2c(cnn2-c2ccccc2)c(=O)n1-c1ccc(NC(=O)c2ccc(F)cc2)cc1,27.2% (inactive)
11,O=C(c1ccc([N+](=O)[O-])c([N+](=O)[O-])c1O)n1[nH]c(=O)c2ccccc2c1=O,12.8% (inactive)
12,Cc1ccc(-c2cc(-c3cc4ccccc4nc3Cl)[nH]c(=S)n2)cc1,18.6% (inactive)
13,COc1ccc2nc(Cl)c(-c3cc(-c4ccccc4)nc(=O)[nH]3)cc2c1,4.96% (active)
14,O=C(NO)c1ccc(CNc2nc(-c3ccccc3)c3ccccc3n2)cc1,9.84% (active)
